{"source": "PubChem BioAssay (Tox21)", "note": "Results filed as inconclusive are left out. Values without a mark were called inactive. Active and inactive are the calls of the source. Calls follow the shape of the dose curve; as a rule, active = well fitted inhibition curve with a large enough effect in the repeat runs; inconclusive = weak or mixed curves; inactive = no such curve, though single readings can be large or run the other way.", "data": [{"assay": "qHTS assay to identify small molecule antagonists of the estrogen related receptor (ERR) signaling pathway from Tox21 library (AID 1224848); also: nearly all actives have a fitted effect of over 50% in size; also: potency is read from the fitted curve at half-maximal effect; as to activity, negative = inhibition: % is scaled to controls: 0 for no effect and ±100 for the full control effect", "conditions": "ERR reporter cell line, luciferase antagonist mode, 18 h; series mostly up to 92.4 µM; activity, negative = inhibition: at the top concentration", "source_text": "U.S. Tox21 Program National Center for Advancing Translational Sciences [NCATS] NIH Chemical Genomics Center [NCGC] U.S. Environmental Protection Agency [EPA] National Institutes of Environmental Health Sciences [NIEHS] National Toxicology Program [NTP] U.S. Food and Drug Administration [FDA] Tox21 Assay Overview: Estrogen related receptors (ERRs), the first orphan nuclear receptors discovered, play an important role in the control of cellular energy metabolism. ERRs are required for high-energy production in response to the environmental challenges. ERR-alpha was also identified as an adverse marker for breast cancer progression; ERR-alpha-positive tumors have a poor prognosis. To screen and to identify environmental compounds that perturb the ERR signaling pathways could provide valuable information for potential therapeutic or preventive measures in the treatment of metabolic disease. For identifying ERR antagonists, ERR cell line (provided by NTP) has been used to screen Tox21 10K library.\nTox21 Assay Protocol Summary: The ERR cells were dispensed at 2,000 cells/5 ul/well in 1536-well white plates using a Multidrop dispenser. After the assay plates were incubated at a 37 C/5% CO2 incubator for 6 hours, 23 nL of compounds dissolved in DMSO, positive and negative controls or DMSO only was transferred to the assay plate by a pin tool. The plates were incubated at 37 C for 18 hours. 4 ul/well of One-Glo reagent was added into the assay plates using a Flying Reagent Dispenser. After 30-minute incubation at room temperature, the luminescence intensity in the plates was measured using a ViewLux plate reader.", "values": [{"compound": "CC(O)C1CCCCC1", "note": "(stereo not given)", "activity, negative = inhibition": "10.1%"}, {"compound": "CN1CCC(=C2c3ccccc3C=Cc3ccccc32)CC1", "activity, negative = inhibition": "4.12% [at 42.5 µM]"}, {"compound": "O=C(O)Cc1cc(I)c(Oc2ccc(O)c(I)c2)c(I)c1", "Potency": "27.3 µM (active)"}, {"compound": "Nc1ccc(C(=O)N2CC3CC(CN(Cc4ccccc4)C3)C2)cc1", "activity, negative = inhibition": "-18% [at 42.5 µM]"}, {"compound": "CC(CN)CCCN", "note": "(stereo not given)", "activity, negative = inhibition": "-3.6%"}, {"compound": "Cn1c(NCCN(CCO)CCCc2ccc([N+](=O)[O-])cc2)cc(=O)n(C)c1=O", "activity, negative = inhibition": "7.05% [at 42.5 µM]"}, {"compound": "CCCC[C@H]1CN(CC2CCOCC2)C(=O)OC12CCN(C1(C)CCN(C(=O)c3c(C)ncnc3C)CC1)CC2", "activity, negative = inhibition": "0.173%"}, {"compound": "CCCCCC/C=C/C=O", "activity, negative = inhibition": "3.05%"}, {"compound": "CC(=O)N(CC(=O)N(C)C)c1ccccc1", "activity, negative = inhibition": "1.78% [at 42.5 µM]"}, {"compound": "COc1cc(C(C)(C)C)c(O)c(C(C)(C)C)c1", "activity, negative = inhibition": "-6.9%"}, {"compound": "O=C(CC(=O)c1ccccc1)c1ccccc1", "activity, negative = inhibition": "92.5%"}, {"compound": "NC(=S)N/N=C/c1cccnc1", "activity, negative = inhibition": "0.0549% [at 42.5 µM]"}, {"compound": "O=C(O)Cn1c(C(=O)Nc2nc(-c3ccccc3Cl)cs2)cc2ccccc21", "activity, negative = inhibition": "19.1% [at 42.5 µM]"}, {"compound": "Cn1sccc1=O", "Potency": "48.6 µM (active)"}, {"compound": "Oc1ccc(O)c2c(O)cccc12", "activity, negative = inhibition": "2.55%"}, {"compound": "OCC1CC2CC1C1CCC(CO)C21", "note": "(stereo not given)", "activity, negative = inhibition": "-1.35%"}, {"compound": "Cc1ccc(C(=O)C(C)CN2CCCCC2)cc1", "note": "(stereo not given)", "activity, negative = inhibition": "8.41% [at 42.5 µM]"}, {"compound": "CCC(=O)OC(C)(C)C1CC=C(C)CC1", "note": "(stereo not given)", "activity, negative = inhibition": "-14.6%"}, {"compound": "O=C(c1ccc(O)cc1)c1ccc(O)cc1", "activity, negative = inhibition": "56.6%"}, {"compound": "O=C(NN1CCCC1)NS(=O)(=O)c1ccc(Cl)cc1", "activity, negative = inhibition": "9.95% [at 42.5 µM]"}, {"compound": "CCN(CC)C(C)=O", "activity, negative = inhibition": "4.38%"}, {"compound": "Nc1nc(CC(=O)O)cs1", "Potency": "61.3 µM (active)"}, {"compound": "NC(N)=NN=C(/C=C/c1ccc([N+](=O)[O-])o1)/C=C/c1ccc([N+](=O)[O-])o1", "Potency": "2.66 µM (active)"}, {"compound": "CCN(CC)CCOc1ccc2c(c1)C(=O)c1cc(OCCN(CC)CC)ccc1-2", "Potency": "18.8 µM (active)"}, {"compound": "CCCCOC(=O)/C=C\\C(=O)OCCCC", "activity, negative = inhibition": "-11.7%"}, {"compound": "Cc1ccc(C)o1", "activity, negative = inhibition": "1.12%"}, {"compound": "NCc1ccccc1", "activity, negative = inhibition": "18.3%"}, {"compound": "N=C(N=C(N)N)N1CCOCC1", "activity, negative = inhibition": "18.7% [at 42.5 µM]"}, {"compound": "CC(C)(C)c1ccc(OCC2CO2)cc1", "note": "(stereo not given)", "activity, negative = inhibition": "4.88%"}, {"compound": "CN1CCN(C2=Nc3ccccc3Sc3ccc(Cl)cc32)CC1", "activity, negative = inhibition": "1.87% [at 42.5 µM]"}, {"compound": "CN1CCC(=C2c3ccccc3CCc3sccc32)CC1", "activity, negative = inhibition": "-15.8% [at 42.5 µM]"}, {"compound": "CC/C(=C\\C(=N/O)C(N)=O)C(C)[N+](=O)[O-]", "note": "(stereo not given)", "activity, negative = inhibition": "6.05%"}, {"compound": "CCOc1ccc2[nH]cc(C(=O)NCc3ccccc3)c(=O)c2n1", "Potency": "24.3 µM (active)"}, {"compound": "Cc1cccc(Oc2ccccc2)c1", "Potency": "26.6 µM (active)"}, {"compound": "CCCCCCCCCO", "activity, negative = inhibition": "7.69%"}, {"compound": "N[C@H]1C(O)O[C@H](CO)[C@H](O)[C@@H]1O", "note": "(stereo not given in full)", "activity, negative = inhibition": "1.65%"}, {"compound": "Cc1cccc(OCCOc2cccc(C)c2)c1", "activity, negative = inhibition": "11.4%"}, {"compound": "NC(N)=N/N=C/c1c(Cl)cccc1Cl", "activity, negative = inhibition": "-28% [at 42.5 µM]"}, {"compound": "Cn1c(=O)c2c(ncn2CC(O)CO)n(C)c1=O", "note": "(stereo not given)", "activity, negative = inhibition": "11.8% [at 42.5 µM]"}, {"compound": "O=C(C(=O)c1ccc(Br)cc1)c1ccc(Br)cc1", "activity, negative = inhibition": "-0.511% [at 19 µM]"}]}]}
